Structures can show the parent of a compound that is named as a salt.
How the values were obtained:
Settings in all cases: incubation time: 27 h, anaerobic, 37 °C;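 for the amine columns active = adjusted P below 0.05 in both replicates with a change the same way and a mean fold change under 0.8 or over 1.25; inactive = the rest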
[1] = test system: Clostridium sporogenes DSM 1664; experiment: growth (OD595) fold change vs plate DMSO controls (fold change (ratio)); higher = more growth
Method in brief: (§1)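 After 27 h at 37 °C under anaerobic conditions, 96-well cultures in mGAM were shaken and read at 595 nm. The readings were blank-subtracted, corrected for compound background using 20 µM compound solutions in water, and converted to OD with a calibration factor of 5. Growth is defined as the fold change over the median of DMSO controls on each plate. Fold changes above 1.5 were set to NA, and each value is the mean of 2 biological replicates.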

Escherichia coli IAI1 [2] = experiment: as above
Method in brief: as §1

[3] = test system: Klebsiella aerogenes DSM 30053; experiment: as above
Method in brief: as §1

[4] = test system: Ruminococcus gnavus DSM 108212; experiment: as above
Method in brief: as §1

[5] = test system: Klebsiella aerogenes DSM 30053; experiment: fold change of Histamine concentration vs plate DMSO controls (fold change (ratio)); higher = more amine produced, active = hit call of the paper (significant change in both replicates, either direction)
Method in brief: (§2)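 Each value is the fold change relative to DMSO-only wells on the same plate. Four gut bacterial strains were grown anaerobically in mGAM at 37 °C for 27 h in 80 µL wells, starting at OD 0.1 before a 1:1 dilution, with compounds at 20 µM final (sweeteners 50 µM). Whole cultures were extracted with cold acetonitrile/methanol containing 0.1% formic acid, centrifuged, and amines were quantified by LC–triple-quadrupole MS (dynamic MRM) against external calibration curves with within-batch drift correction. Values are means of 2 biological replicates.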

[6] = test system: Clostridium sporogenes DSM 1664; experiment: fold change of Tryptamine concentration vs plate DMSO controls (fold change (ratio)); higher = more amine produced, active = hit call of the paper (significant change in both replicates, either direction)
Method in brief: as §2

[7] = test system: Ruminococcus gnavus DSM 108212; experiment: as above
Method in brief: as §2

Escherichia coli IAI1 [8] = experiment: fold change of Putrescine concentration vs plate DMSO controls (fold change (ratio)); higher = more amine produced, active = hit call of the paper (significant change in both replicates, either direction)
Method in brief: as §2

[9] = test system: Klebsiella aerogenes DSM 30053; experiment: as above
Method in brief: as §2

Escherichia coli IAI1 [10] = experiment: fold change of Cadaverine concentration vs plate DMSO controls (fold change (ratio)); higher = more amine produced, active = hit call of the paper (significant change in both replicates, either direction)
Method in brief: as §2

[11] = test system: Klebsiella aerogenes DSM 30053; experiment: as above
Method in brief: as §2

[12] = test system: Ruminococcus gnavus DSM 108212; experiment: fold change of 2-Phenylethylamine concentration vs plate DMSO controls (fold change (ratio)); higher = more amine produced, active = hit call of the paper (significant change in both replicates, either direction)
Method in brief: as §2

Structure (SMILES)	growth [1]	growth (Escherichia coli IAI1 [2])	growth [3]	growth [4]	fold change of Histamine concentration [5]	fold change of Tryptamine concentration [6]	fold change of Tryptamine concentration [7]	fold change of Putrescine concentration (Escherichia coli IAI1 [8])	fold change of Putrescine concentration [9]	fold change of Cadaverine concentration (Escherichia coli IAI1 [10])	fold change of Cadaverine concentration [11]	fold change of 2-Phenylethylamine concentration [12]
CCN(CCCCOC(=O)c1ccc(OC)c(OC)c1)C(C)Cc1ccc(OC)cc1 (stereo not drawn) [Mebeverine hydrochloride] (20 µM)	0.955	1.25	0.995	0.632	0.903 (inactive)	1.01 (inactive)	0.985 (inactive)	1.15 (inactive)	1.05 (inactive)	1.04 (inactive)	1.02 (inactive)	1.01 (inactive)
O=C1OC(c2ccc(O)cc2)(c2ccc(O)cc2)c2ccccc21 [Phenolphthalein] (20 µM)	1.03	0.983	0.993	0.964	1 (inactive)	0.974 (inactive)	1 (inactive)	0.991 (inactive)	0.977 (inactive)	0.965 (inactive)	1.02 (inactive)	0.986 (inactive)
CC(C)NCC(O)COc1ccc(CCOCC2CC2)cc1 (stereo not drawn) [Betaxolol hydrochloride] (20 µM)	1.11	0.969	1.07	0.967	0.935 (inactive)	0.955 (inactive)	1 (inactive)	1.02 (inactive)	0.994 (inactive)	0.99 (inactive)	1 (inactive)	1.01 (inactive)
C/C(O)=C(\C#N)C(=O)Nc1ccc(C(F)(F)F)cc1 [Teriflunomide] (20 µM)	0.938	1.02	1.01	0.966	1.01 (inactive)	0.946 (inactive)	1 (inactive)	1.07 (inactive)	1.02 (inactive)	1.09 (inactive)	0.998 (inactive)	1.04 (inactive)

Reference: the supplement of paper PMC12494721
